# Values without a mark were called inactive. Records with an inconclusive call do not appear. A call without a number means that no potency is given here. Activity calls are given as the source filed them. Unless noted, calls come from the whole dose curve; as a rule, active = well fitted curve in the direction sought with a large enough effect in the repeat runs; inconclusive = weak or mixed curves; inactive = no such curve, though single readings can be large; an effect the other way counts as inactive or inconclusive.
# Legend:
# [1] = qHTS assay to identify small molecule agonists of the hypoxia (HIF-1) signaling pathway - cell viability counter screen (AID 1224844; calls by dose curve; note: nearly all actives have a fitted effect of over 50% in size)
# Method in brief: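 CellTiter-Glo luminescence read-out, 30 min RT, taken in the same wells as the beta-lactamase HRE reporter assay; HRE-bla ME-180 cells, 0.5% dialyzed FBS, 17 hr compound treatment at 37C, 5% CO2.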
# [2] = qHTS assay to identify small molecule agonists of H2AX (AID 1224845; active = well fitted activation curve with a large enough effect in the signal ratio in the repeat runs, not every such curve was filed as active; the % refers to the signal ratio)
# Method in brief: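 Wild-type CHO-K1 cells plated overnight, then exposed 3 hr at 37C to compounds at 15 concentrations (0.76% DMSO). Lysed, then HTRF anti-pH2AX(S139)-cryptate/anti-H2AX-d2 detection after 24 hr at room temperature; emissions 665 and 620 nm.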
# [3] = qHTS assay to identify small molecule agonists of H2AX - cell viability counter screen (AID 1224847; calls by dose curve; note: nearly all actives have a fitted effect of over 30% in size; note: potency is the fitted concentration of half-maximal effect; for activity change, negative = cytotoxicity: top concentration of the series differs between compounds)
# Method in brief: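 Compounds tested at 15 concentrations were incubated 3 hr at 37C with wild-type CHO-K1 cells; cellular ATP-based luminescence (CellTiter-Glo) indicated viability.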
# [4] = qHTS assay to identify small molecule antagonists of the estrogen related receptor (ERR) signaling pathway from Tox21 library (AID 1224848); note: nearly all actives have a fitted effect of over 50% in size; note: potency is the fitted concentration of half-maximal effect
# Method in brief: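 Tox21 10K compounds in DMSO tested for ERR pathway antagonism in NTP's ERR cell line; 18 h, 37 C exposure; ONE-Glo luminescence.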
# [5] = qHTS RealTime-Glo MT Cell Viability Assay in HepG2 cells - 24 hour (AID 1224867); note: nearly all actives have a fitted effect of over 50% in size
# Method in brief: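 qHTS, HepG2, 600 cells/well, RealTime-Glo (NanoLuc + prosubstrate) added with cells; 5 h preincubation; DMSO compound addition; 37 C; luminescence at 0/8/16/24/32/40 h.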
# [6] = qHTS RealTime-Glo MT Cell Viability Assay in HEK293 cells - 32 hour (AID 1224868); note: top concentration of the series differs between compounds; nearly all actives have a fitted effect of over 50% in size
# Method in brief: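 Assay medium contained NanoLuc luciferase plus cell-permeant prosubstrate, added with HEK293 cells at 600 cells/well. After 5 h at 37 C/5% CO2 compounds were added; plates stayed at 37 C for 40 h with serial luminescence reads.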
# [7] = A CellTox Green Cytotoxicity Assay to monitor cytotoxicity in HEK293 cells - 0 hour (AID 1224869); note: nearly all actives have a fitted effect of over 50% in size; note: potency is the fitted concentration of half-maximal effect
# Method in brief: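 Read-out: fluorescence of a cell-impermeant cyanine dye staining DNA of dead cells, proportional to cytotoxicity. HEK293, 600 cells/well with reagent, compound (23 nL DMSO) added after 5 h; reads at 0, 8, 16, 24, 32, 40 h.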
# [8] = qHTS RealTime-Glo MT Cell Viability Assay in HepG2 cells - 40 hour (AID 1224870); note: nearly all actives have a fitted effect of over 50% in size
# Method in brief: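 HepG2 cells mixed with RealTime-Glo MT reagents (NanoLuc plus cell-permeant prosubstrate) were seeded at 600 cells/well, incubated 5 h at 37 C/5% CO2, then pinned with compounds in DMSO; nonlytic luminescence tracked viability during 40 h treatment.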
# [9] = qHTS assay to identify small molecule agonists of the estrogen related receptor (ERR) signaling pathway from Tox21 library (AID 1224849; calls by dose curve; note: nearly all actives have a fitted effect of over 15% in size); conditions: ERR reporter cell line, ONE-Glo luciferase, 18 h; at 92.4 µM (top of the series) unless noted
# Method in brief: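 Luminescence readout (ONE-Glo, 30 min RT) after 18 h compound exposure at 37 C of NTP-supplied ERR reporter cells; cells were plated 6 h before compound addition by pin tool.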
# [10] = qHTS assay to identify small molecule agonists of the hypoxia (HIF-1) signaling pathway (AID 1224846; active = well fitted activation curve with a large enough effect in the signal ratio in the repeat runs, not every such curve was filed as active; the % refers to the signal ratio)
# Method in brief: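 Beta-lactamase FRET read-out (CCF4-AM substrate) from ME-180 cells carrying an HRE-driven bla reporter, after 17 hrs compound exposure at 37C/5% CO2. Cells were seeded at 2,000 per well in 0.5% dialyzed FBS medium and preincubated 5 hrs.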
smiles,measurement,setting,value
CC(CNC1CCCCC1)OC(=O)c1ccccc1 (stereo not given),Potency,[1],inactive
same,Potency,[2],inactive
same,Potency,[3],inactive
same,Potency,[4],inactive
same,Potency,[5],inactive
same,Potency,[6],inactive
same,Potency,[7],inactive
same,Potency,[8],inactive
CC(C)NC[C@@H](O)COc1cccc2ccccc12,Potency,[1],inactive
same,Potency,[2],inactive
same,Potency,[3],inactive
same,Potency,[5],inactive
same,Potency,[6],inactive
same,Potency,[7],inactive
same,Potency,[8],inactive
CN1CCN(N)CC1,Potency,[1],inactive
same,Potency,[2],inactive
same,Potency,[3],inactive
same,Potency,[5],inactive
same,Potency,[6],inactive
same,Potency,[7],inactive
same,Potency,[8],inactive
CN(C)CC[C@@H](c1ccc(Cl)cc1)c1ccccn1,Potency,[1],inactive
same,Potency,[2],inactive
same,Potency,[3],inactive
same,Potency,[5],inactive
same,Potency,[6],inactive
same,Potency,[7],inactive
same,Potency,[8],inactive
Cc1c(C(=O)NCCO)[n+](=O)c2ccccc2n1[O-],Potency,[1],inactive
same,Potency,[2],inactive
same,Potency,[3],inactive
same,Potency,[5],inactive
same,Potency,[6],inactive
same,Potency,[7],inactive
same,Potency,[8],inactive
C[C@]12CCC(=O)C=C1CC[C@@H]1[C@@H]2CC[C@@]2(C)[C@H]1CC[C@]2(O)C(=O)CO,Potency,[1],inactive
same,Potency,[2],inactive
same,Potency,[3],inactive
same,"activity change, positive = activation",[9],-16% [at 42.5 µM]
same,Potency,[5],inactive
same,Potency,[7],inactive
same,Potency,[8],inactive
Cc1onc(-c2ccccc2)c1C(=O)Cl,Potency,[1],inactive
same,Potency,[2],inactive
same,Potency,[3],inactive
same,Potency,[5],inactive
same,Potency,[6],inactive
same,Potency,[7],inactive
same,Potency,[8],inactive
O=C(Cl)c1cccc([N+](=O)[O-])c1,Potency,[1],inactive
same,Potency,[2],inactive
same,Potency,[3],inactive
same,Potency,[4],inactive
same,"activity change, positive = activation",[9],0.643%
same,Potency,[5],inactive
same,Potency,[6],inactive
same,Potency,[7],inactive
same,Potency,[8],inactive
CCCc1c2oc(C(=O)O)cc(=O)c2cc2c(=O)cc(C(=O)O)n(CC)c12,Potency,[1],inactive
same,outcome,[10],inactive
same,Potency,[3],inactive
same,Potency,[4],inactive
same,"activity change, positive = activation",[9],1.31% [at 42.5 µM]
same,Potency,[5],inactive
same,Potency,[6],inactive
same,Potency,[7],inactive
same,Potency,[8],inactive
CCCC(CCC)(C(=O)OCC)C(=O)OCC,Potency,[1],inactive
same,Potency,[2],inactive
same,Potency,[3],inactive
same,Potency,[5],inactive
same,Potency,[7],inactive
same,Potency,[8],inactive
C[C@@H]1CN(c2c(F)c(N)c3c(=O)c(C(=O)O)cn(C4CC4)c3c2F)C[C@H](C)N1,"activity change, negative = cytotoxicity",[1],-0.675% [at 15.8 µM]
same,activation,[10],0.203% [at 15.8 µM]
same,"activity change, negative = cytotoxicity",[3],2.57% [at 31.6 µM]
same,"activity change, negative = cytotoxicity",[5],2.81% [at 15.8 µM]
same,"activity change, negative = cytotoxic",[6],-1.37% [at 15.8 µM]
same,cytotoxicity,[7],8.42% [at 15.8 µM]
same,"activity change, negative = cytotoxic",[8],-0.442% [at 15.8 µM]
CCCCN1C[C@H](O)[C@@H](O)[C@H](O)[C@H]1CO,Potency,[1],inactive
same,Potency,[2],inactive
same,Potency,[3],inactive
same,Potency,[5],inactive
same,Potency,[7],inactive
same,Potency,[8],inactive
Nc1ccc(Oc2ccc(N)c(N)c2)cc1,Potency,[1],inactive
same,outcome,[10],inactive
same,Potency,[3],inactive
same,Potency,[4],inactive
same,"activity change, positive = activation",[9],53.1% (active)
same,Potency,[5],inactive
same,Potency,[7],inactive
same,Potency,[8],inactive
O=Cc1ccc(F)c(Br)c1,Potency,[1],inactive
same,Potency,[2],inactive
same,Potency,[3],inactive
same,Potency,[5],inactive
same,Potency,[7],inactive
same,Potency,[8],inactive
Cc1nc(N)nc(N)c1-c1ccc(Cl)c(Cl)c1,Potency,[1],inactive
same,outcome,[10],inactive
same,Potency,[3],1.24 µM (active)
same,Potency,[4],0.944 µM (active)
same,"activity change, positive = activation",[9],-56.5% [at 42.5 µM]
same,Potency,[5],inactive
same,Potency,[7],inactive
same,Potency,[8],inactive
O=C1CCC(C2CCCCC2)CC1,Potency,[1],inactive
same,outcome,[10],inactive
same,Potency,[3],inactive
same,Potency,[4],inactive
same,"activity change, positive = activation",[9],-9.72%
same,Potency,[5],inactive
same,Potency,[7],43.6 µM (active)
same,Potency,[8],inactive
C[C@@H](N)C(=O)O,Potency,[1],inactive
same,outcome,[10],inactive
same,Potency,[3],inactive
same,Potency,[5],inactive
same,Potency,[6],inactive
same,Potency,[7],inactive
same,Potency,[8],inactive
CCCCNc1ccc(C(=O)OCCN(CC)CC)cc1,Potency,[1],inactive
same,outcome,[10],inactive
same,Potency,[3],inactive
same,Potency,[4],inactive
same,"activity change, positive = activation",[9],-11.3% [at 42.5 µM]
same,Potency,[5],inactive
same,Potency,[7],inactive
same,Potency,[8],inactive
CCC(=O)O[C@]1(C(=O)SCF)[C@H](C)C[C@H]2[C@@H]3C[C@H](F)C4=CC(=O)C=C[C@]4(C)[C@@]3(F)[C@@H](O)C[C@@]21C,Potency,[1],inactive
same,Potency,[3],inactive
same,Potency,[4],inactive
same,"activity change, positive = activation",[9],-0.0041% [at 42.5 µM]
same,Potency,[5],inactive
same,Potency,[6],inactive
same,Potency,[7],inactive
same,Potency,[8],inactive
CCCCCCC,Potency,[1],inactive
same,outcome,[10],inactive
same,Potency,[3],inactive
same,Potency,[5],inactive
same,Potency,[6],inactive
same,Potency,[7],inactive
same,Potency,[8],inactive
CCCCCCCCCC#N,Potency,[1],inactive
same,outcome,[10],inactive
same,Potency,[3],inactive
same,Potency,[4],inactive
same,"activity change, positive = activation",[9],-15.2%
same,Potency,[5],inactive
same,Potency,[6],inactive
same,Potency,[7],inactive
same,Potency,[8],inactive
CCOc1ccc2nc(N)sc2c1,Potency,[1],inactive
same,outcome,[10],inactive
same,Potency,[4],inactive
same,"activity change, positive = activation",[9],78% (active)
same,Potency,[5],inactive
same,Potency,[6],inactive
same,Potency,[7],inactive
same,Potency,[8],inactive
OCc1c2ccccc2cc2ccccc12,Potency,[1],inactive
same,outcome,[10],inactive
same,Potency,[3],inactive
same,"activity change, positive = activation",[9],-18.3%
same,Potency,[5],inactive
same,Potency,[7],inactive
same,Potency,[8],inactive
CC(C)(C)c1ccc(OC(=O)c2ccccc2O)cc1,Potency,[1],inactive
same,outcome,[10],inactive
same,Potency,[4],inactive
same,"activity change, positive = activation",[9],132% (active)
same,Potency,[5],inactive
same,Potency,[6],inactive
same,Potency,[7],inactive
same,Potency,[8],inactive
CC(=O)N(CC(O)CN(C(C)=O)c1c(I)c(C(=O)NCC(O)CO)c(I)c(C(=O)NCC(O)CO)c1I)c1c(I)c(C(=O)NCC(O)CO)c(I)c(C(=O)NCC(O)CO)c1I (stereo not given),Potency,[1],inactive
same,Potency,[2],inactive
same,Potency,[3],inactive
same,Potency,[5],inactive
same,Potency,[7],inactive
same,Potency,[8],inactive
CC1(O)CSC(C)(O)CS1 (stereo not given),Potency,[1],inactive
same,outcome,[10],inactive
same,Potency,[3],inactive
same,Potency,[5],inactive
same,Potency,[6],inactive
same,Potency,[7],inactive
same,Potency,[8],inactive
Cc1ccc(C=O)s1,Potency,[1],inactive
same,Potency,[3],inactive
same,Potency,[4],inactive
same,"activity change, positive = activation",[9],3.35%
same,Potency,[5],inactive
same,Potency,[6],inactive
same,Potency,[7],24.5 µM (active)
same,Potency,[8],inactive
